# PubChem BioAssay (EPA / NIEHS)
# The source made the active and inactive calls. The calls were made as follows: active = hit-call score of the fitted dose curve at least 0.9, where 1 is the maximum; inactive = score below 0.9.
# Test: ATG_PBREM_CIS: Attagene CIS-FACTORIAL HepG2 Assay for human Phenobarbital-responsive Enhancer Module (PBREM) (AID 2282955)
# Conditions: HepG2 PBREM cis-reporter, Attagene multiplexed transcription; actives raise or lower the signal
# Method: ATG_CIS is a cell-based, multiplexed-readout assay that uses HepG2, a human liver cell line, with measurements taken at 24 hours after chemical dosing in a 24-well plate.ATG_PBREM_CIS is one of 52 assay component(s) measured or calculated from the ATG_CIS assay. It is designed to make measurements of mRNA induction, a form of inducible reporter, as detected with fluorescence intensity signals by Reverse transcription polymerase chain reaction (RT-PCR) and Capillary electrophoresis technology.Data from the assay component ATG_PBREM_CIS was analyzed into 1 assay endpoint. This assay endpoint, ATG_PBREM_CIS, was analyzed with bidirectional fitting relative to DMSO as the negative control and baseline of activity. Using a type of inducible reporter, measures of mRNA for gain or loss-of-signal activity can be used to understand the reporter gene at the transcription factor-level as they relate to the gene NR1I3. Furthermore, this assay endpoint can be referred to as a primary readout, because this assay has produced multiple assay endpoints where this one serves a reporter gene function. To generalize the intended target to other relatable targets, this assay endpoint is annotated to the nuclear receptor intended target family, where the subfamily is non-steroidal.
# Human liver HepG2 cells are transiently transfected with multiple reporter transcription units (MRTUs) in 6-well plates using FuGene 6 reagent (Roche; 3 ml FuGene/1 mg DNA). The MRTU constructs are regulated by a cis-regulating element (promoter). […] A major difference between the CIS and TRANS system is that in CIS activities of endogenous TFs are measured, whereas the TRANS assay evaluates changes in activities of exogenous, chimeric NR-Gal4 proteins. […] At the end of 24 hour incubation, total RNA was isolated using TriZol reagent (Invitrogen). The isolated RNA is then reverse-transcribed using oligo(dT) primer and Mo-MLV reverse transcriptase (Invitrogen) with DNAse I (Ambion) treatment for 30 min. The one-tenth of the produced cDNA was amplified by PCR using Taq DNA polymerase (Invitrogen) and two reporter sequence-specific primers. The PCR products were fluorescently labeled by primer extension with 6-arboxyfluorescein (6-FAM) 5'-labeled reporter sequence-specific primer (2 min at 95 C, 20 s at 68 C and 10 min at 72 C) and these products were digested with 5U of HpaI (New England Biolabs) for 2h at 37 C. The fragments were purified using Qiaquick PCR columns (Qiagen), analyzed on an ABI 3130xL genetic analyzer (Applied Biosystems) with peak positions identified by using a set of X-rhodamine (ROX)-labeled MapMarker1000 molecular weight standards (BioVentures). The raw capillary electrophoresis data was processed using Attagraph software (Attagene).
SMILES,outcome,AC50
O=C(CC(C(=O)OC1CCCCC1)S(=O)(=O)O)OC1CCCCC1 (stereo not given),inactive,–
CN(C)c1ccc(C(c2ccccc2)c2ccc(N(C)C)cc2)cc1,inactive,–
CCCN[C@H]1CCc2nc(N)sc2C1,inactive,–
CC(C)(Oc1ccc(Cl)cc1)C(=O)O,inactive,–
CC/C=C\CC1=C(C)CCC1=O,inactive,–
O=C(O)Cc1c[nH]c2ccccc12,inactive,–
Cc1cccnc1,inactive,–
NCc1ccccc1,inactive,–
Oc1ccc(Oc2ccccc2)cc1,inactive,–
CC(C)(C)NC(=O)[C@@H]1CN(Cc2cccnc2)CCN1C[C@@H](O)C[C@@H](Cc1ccccc1)C(=O)N[C@H]1c2ccccc2C[C@H]1O,inactive,–
C[Si](C)(C)O[Si](C)(C)O[Si](C)(C)C,inactive,–
CC(C)CC(=O)CC(C)CC(C)C (stereo not given),inactive,–
Cc1cc(C)c(S(=O)(=O)O)cc1N=Nc1cc(S(=O)(=O)O)c2ccccc2c1O,inactive,–
Oc1cccc2ccccc12,inactive,–
CCC(C)NC(N)=O (stereo not given),inactive,–
CCC(C)=NO,inactive,–
O=C1CCCCCCCCCCCCCC1,inactive,–
c1cc[c]([Bi]([c]2ccccc2)[c]2ccccc2)cc1,inactive,–
Nc1ccc(S(=O)(=O)Nc2cnc3ccccc3n2)cc1,inactive,–
CN(C)CCCN1c2ccccc2CCc2ccc(Cl)cc21,inactive,–

SMILES,outcome,AC50
CCCC(=O)OC/C=C(\C)CCC=C(C)C,inactive,–
CC(C)CC(=O)O,inactive,–
O=C1NC(=O)C2CC=CCC12 (stereo not given),inactive,–
C/C=C(\C)C(=O)OCC/C=C\CC,inactive,–
CCO[Si](CCCN)(OCC)OCC,inactive,–
CCCCCCCCCCCCCCCCCC[N+](C)(C)C,–,45.4 µM (active)
c1ccc2c(c1)Oc1ccccc1S2,inactive,–
Nc1nnc(-c2ccc([N+](=O)[O-])o2)o1,inactive,–
CC(=O)CCc1ccccc1,inactive,–
O=C(C(=O)c1ccccc1)c1ccccc1,inactive,–
O=C(O)/C=C\C(=O)O,inactive,–
C[C@H]1C[C@H]2[C@@H]3CCC4=CC(=O)C=C[C@]4(C)[C@@]3(F)[C@@H](O)C[C@]2(C)[C@@]1(O)C(=O)CO,inactive,–
CCCCCCC1CCC(=O)O1 (stereo not given),inactive,–
COC(=O)[C@]1(C)CCC[C@@]2(C)[C@H]1CC=C1C=C(C(C)C)CC[C@@H]12,inactive,–
OCCc1ccccn1,inactive,–
C=CCOCC(CC)(CO)COCC=C,inactive,–
c1ccc(CNc2ncnc3nc[nH]c23)cc1,inactive,–
Sc1nc2ccccc2s1,inactive,–
CCCCCCCCCCC1CO1 (stereo not given),inactive,–
CCCCCCOC(=O)CCCCCCCC(=O)OCCCCCC,inactive,–
